Screening results: PubChem BioAssay, National Center for Advancing Translational Sciences (NCATS)
Hits are enriched below; roughly 19% of the tested compounds scored in any of these assays.
DT40 TDP1 CPT: growth inhibition of DT40 Tdp1-/-;hTDP1 cells with camptothecin (screen for TDP1 inhibitors). chicken DT40 Tdp1-/-;hTDP1 cells + 20 nM CPT, ATP luminescence, 48 h. Potency, µM (series often up to 46.2 µM), for inactives: top-dose activity change, negative = growth inhibition, actives largely listed as inhibitors. 420,000 compounds, 12% hits. AID 686979; also: nearly all actives have a fitted effect of over 55% in size
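Cell growth measured by CellTiter-Glo luminescence after a minimum 48 h, 37 C compound exposure with 20 nM CPT in Tdp1-knockout DT40 cells stably expressing hTDP1, seeded 400/well; qHTS titration format.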
RORgamma inh: blocks mouse ROR gamma transcriptional activity. P51450. Drosophila S2 Gal4-RORgamma UAS-luciferase reporter, 20 h. Potency, µM (series often up to 53.6 µM), without a hit: at the top dose activity change, negative = inhibition, usual class: inhibitors. 310,000 compounds, 5.4% hits. AID 2551; also: nearly all actives have a fitted effect of over 60% in size
Target sequence (P51450 whole entry, looked up, the tested form may be a part): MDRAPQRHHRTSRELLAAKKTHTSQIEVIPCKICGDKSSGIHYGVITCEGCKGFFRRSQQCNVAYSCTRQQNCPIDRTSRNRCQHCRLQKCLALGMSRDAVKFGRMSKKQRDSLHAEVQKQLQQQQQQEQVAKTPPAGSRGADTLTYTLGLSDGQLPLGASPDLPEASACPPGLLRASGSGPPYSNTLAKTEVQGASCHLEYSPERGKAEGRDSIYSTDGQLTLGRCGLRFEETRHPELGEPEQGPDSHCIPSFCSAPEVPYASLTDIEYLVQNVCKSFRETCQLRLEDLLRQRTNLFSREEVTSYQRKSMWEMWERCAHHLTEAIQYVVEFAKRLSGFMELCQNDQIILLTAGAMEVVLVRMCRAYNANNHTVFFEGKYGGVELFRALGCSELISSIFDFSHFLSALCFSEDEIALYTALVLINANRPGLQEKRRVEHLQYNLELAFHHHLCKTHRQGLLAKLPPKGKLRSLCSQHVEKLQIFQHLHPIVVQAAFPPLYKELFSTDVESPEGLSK
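Drosophila Schneider cells stably carrying a metallothionein-driven Gal4 DBD–ROR gamma fusion and a UAS-Photinus luciferase reporter were exposed to compound for 1 hr, then induced with copper sulfate (700 uM final) for 20 hr at ambient temperature before luminescence reading.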
DT40 TDP1 no CPT: qHTS for Inhibitors of human tyrosyl-DNA phosphodiesterase 1 (TDP1): qHTS in cells in absence of CPT; 420,000 compounds, 15% hits; DT40 Tdp1-/- hTDP1 cells, no CPT, ATP luminescence, 48 h; Potency, µM (doses to about 46.2 µM), for inactives: top-dose activity change, negative = growth inhibition, usual class: inhibitors; AID 686978, 2013; also: nearly all actives have a fitted effect of over 55% in size
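Cells were dispensed at 400 per well, compounds added by pin tool, plates incubated ≥48 hr at 37 °C, then CellTiter-Glo added for 30 min at room temperature before luminescence reading. Line: DT40 Tdp1-/- complemented with hTDP1; camptothecin omitted.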
TDP1 block: blocks human tyrosyl-DNA phosphodiesterase 1 | recombinant TDP1, AlphaScreen DNA substrate cleavage | Potency, µM (titrated, usually from 130 µM), for inactives: at the highest dose activity change, negative = inhibition, hits mostly inhibitors | 350,000 compounds, 0.28% hits | AID 485290; also: nearly all actives have a fitted effect of over 40% in size
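AlphaScreen read-out: signal falls as enzyme removes the 3' tyrosine-FITC from a 5'-biotinylated DNA oligo (15 nM, 5 min, RT). Enzyme was E. coli-made recombinant Tdp1 at 1 nM, exposed to compound for 15 min beforehand; beads 10 ug/ml, 10 min.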
Gal4-VP16 FLuc: counter-screen for ROR gamma inhibitors: Gal4-VP16 reporter | Drosophila S2 Gal4-VP16 UAS-luciferase, luminescence, 20 h | Potency, µM (titrated, usually from 53.6 µM), for the others: at the top dose activity, negative = inhibition, usual class: inhibitors | 310,000 compounds, 3.5% hits;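 also: Gal4-VP16 expression switched on by copper sulfate through the metallothionein promoter; nearly all actives have a fitted effect of over 50% in size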
Numbers without * were called inactive; ? = inconclusive; nt = no result given; [ ] = remark or other dose. Calls follow the shape of the dose curve; as a rule, active = well fitted curve in the direction sought with a large enough effect; inconclusive = small, poorly fitted or top-dose-only effect, or another doubt; inactive = no such curve, though single readings can be large; an effect the other way counts as inactive or inconclusive. % is scaled to controls: 0 for no effect and ±100 for the full control effect; potency is read from the fitted curve at half-maximal effect.

SMILES	DT40 TDP1 CPT	RORgamma inh	DT40 TDP1 no CPT	TDP1 block	Gal4-VP16 FLuc
CC(CC(=O)N1CCN(c2cccc(Cl)c2)CC1)S(=O)(=O)c1ccc2c(c1)NC(=O)CO2 (stereo not given)	4.1µM*	-41%	2.3µM*	3%	14µM*
COc1ccc(NC(=O)CN(C)C(=O)c2cc3c(cc2Cl)N2CCCCCC2=NS3(=O)=O)cc1	1%	nt	-1%	nt	nt
CC1Cc2cc(S(=O)(=O)NCc3ccccc3)ccc2N1C(=O)C1CCC1 (stereo not given)	21µM*	-10%	7.3µM*	2%	?
N#Cc1ccccc1S(=O)(=O)N1CCN(Cc2cc3c(cc2Br)OCCO3)CC1	16µM*	nt	?	nt	nt
N#Cc1nc(-c2ccco2)oc1N1CCC(Cc2ccccc2)CC1	?	10%	-28%	7%	0%
CCN1CSC(=S)N(Cc2ccccc2)C1	2.6µM*	10µM*	4.6µM*	nt	10µM*
O=C(CNCc1ccccn1)Nc1ccc([N+](=O)[O-])cc1C(=O)Nc1ccccc1F	?	20µM*	?	-4%	-19%
O=C1c2ccccc2C(=O)N1CN(C(=O)c1ccccc1)c1ccc(O)cc1	2%	?	-5%	-2%	0%
O=C(CCCN1C(=O)/C(=C/c2cccc(Br)c2)SC1=S)Nc1ccccn1	?	?	?	-3%	-2%[0.365 µM]
O=C(Nc1ccccc1O)c1cccc(NC(=O)c2ccco2)c1	21µM*	?	13µM*	nt	?
CC(C)CNC(=O)c1cccc(NC(=O)c2ccc(Cl)c([N+](=O)[O-])c2)c1	21µM*	?	21µM*	4%	-25%
COc1ccc(NC(=O)CN(C)C(=O)c2cccnc2Sc2ccc(C)c(C)c2)cc1	-28%	nt	3%	5%[0.505 µM]	nt
O=C(Nc1ccc(-c2nc3ccc(NC(=O)c4cccs4)cc3[nH]2)cc1)c1cccs1	1.6µM*	13µM*	1.6µM*	-9%	?
Clc1ccc(NCn2cncn2)nc1	23µM*	-12%	-7%	-1%	-2%
COc1ccc(F)cc1-c1cc(NC=O)c2ncc(-c3cccc(C(=O)N(C)C)c3)n2c1	?	nt	23µM*	nt	nt
CC(C)CC(C(=O)NCc1ccc(F)cc1)N1Cc2ccccc2C1=O (stereo not given)	?	nt	?	5%	nt
CCCCC[C@H](O)/C=C/[C@H]1[C@H](O)CC(=O)[C@@H]1C/C=C\CCCC(=O)O	?	8%	?	9%	-10%
CCc1ccc(C(=O)Nc2nc3ccccc3[nH]2)cc1	18µM*	2.2µM*	12µM*	-5%	4µM*
COc1ccc(S(=O)(=O)c2c(N)n(Cc3ccco3)c3nc4ccccc4nc23)cc1	18µM*	?	-86%	3%	5%
Cc1ccc(-c2nnc(Nc3cccc(C(F)(F)F)c3)c3ccccc23)cc1S(=O)(=O)N1CCOCC1	9.2µM*	nt	8.2µM*	12%	nt
O=C(O)c1cn(-c2ccccc2)nc1-c1ccc(F)cc1	1%	17%	6%	6%	-7%
C=CCn1c(COc2cccc(C)c2)nnc1SC(C)C(=O)NC1CC1 (stereo not given)	-16%	nt	-12%	1%	nt
Cc1cc(C)c2nc(C)cc(Nc3ccc(C(=O)N(C)C)cc3)c2c1	18%	2%	-10%	0%	-7%
O=C(Nc1ccccc1C(=O)O)c1cccc(NC(=O)c2ccc(Br)o2)c1	-7%	?	1.6µM*	0%	-12%
O=C1CN(C(=O)COC(=O)CCC(=O)c2ccc(Cl)cc2)c2ccccc2N1	21%	nt	-9%	1%	nt
COC(=O)C(C)N1C(=O)S/C(=C\c2cc(C)n(-c3ccccn3)c2C)C1=O (stereo not given)	13µM*	-18%	?	6%	2%
N#C/C(=C/c1ccccc1[N+](=O)[O-])c1nnc2n1CCCCC2	12%	-7%	-2%	3%	-5%
CCOC(=O)c1nn(-c2ccccc2)c(C(=O)OCC)c1N	-9%	1.3µM*	1%	0%	2%
Cc1ccoc1C(=O)N1CCN(C(=O)c2occc2C)CC1	-5%	13%	-19%	9%	-10%
